The supplement of paper PMC6555819

These sequences were tested on VDR:RXRa (NR concentration 270 nM, RXRa partner concentration 90 nM) (assay: PBM binding z-score (relative to random genomic background probes); higher = stronger binding; sequences stand for … in GC…GCGATTGACAGCGTAGAATGAAGG).
Description: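 Protein-binding microarray (Agilent 4x180K custom design, double-stranded 60-nt probes: 5' GC cap, 34-nt variable region, 24-nt constant primer region; full probe sequence given). Purified or IVT nuclear receptor:RXRα heterodimers (3:1 NR:RXRα, mostly 270:90 nM) or homodimers were incubated for 1 h in PBS with 2% milk and no ligand, then detected with Alexa488 antibodies. Fluorescence from o1-orientation probes (~5 replicates averaged) was converted to z-scores against 500 random hg19 background probes. Variable regions are seed direct-repeat (DR0–DR5) sites, all their single-nucleotide variants and half-site ablations.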

| Sequence | PBM binding z-score |
| --- | --- |
| TCTTGTAGATCAGCAAGTTAAGAAAGCTGGCCAA | 0.28 |
| GCTAGGTGGTCAGTAAAAGGTCACACACCGGTCG | 4.22 |
| TCTGCCAGGTCAGTTGGTCAGCTAACGAGCTGCC | 0.52 |
| TGTCCAAGTTCAAAGGTAACGTAAGTATCCACAC | 4.6 |
| TCTAGCAGGCCAGAGGGGCACTCAAGAGGTACGG | -0.288 |
| TTACCAAGGTGAGCTGTGGTCGTTGATCCAACTC | -0.311 |
| AACTCTAGGTAAAGTTCAGTGAAAGATCGATAGA | 1.15 |
| GCTATTAGCTGAAAGGGCAACCGAATGATTCTCG | -0.0457 |
| CTCGAAAGGTCGTGCTCTGGTGAGTATACCAAAC | 3.19 |
| GGAACGAGGGCAAGTTGATACCAGAGTTTGATGG | 1.1 |
| CAAACTAGGTCAAGACGTCAAAGTCCGCTTCCCG | 1.62 |
| CCGAGCAGGTTATGGGGCATTCAGGCAACGGTGA | -0.144 |
| GGAACGAGGGCAAGTTGCTAGCAGAGTTTGATGG | 0.604 |
| ATCTCTAGGTAAAGGTTCAGTGAATCCCGAGGAT | 1.09 |
| ACTATTAGTTGAGACGAGGGCAACCCATAGGTTG | 0.697 |
| CCTCACGGGTCACTCCAGGTTATAGCATCGGAGT | 4.07 |
| TCATATAGGCAAAGGTGAAAGTCGAACGATATGA | 0.976 |
| ACAGACAGGTGATGAAGGTAACTCCGGCTATCAT | 0.125 |
| ACTCGGAGGACAAAGATCAGAGCTACGCCAGTGA | -0.289 |
| AGAATGAAGTTATACGTAGATCAGGGAAGAAAGT | -0.299 |

| Sequence | PBM binding z-score |
| --- | --- |
| ATACCAAGGAGATCGTGAGGTCGTTGATACTAAC | 1.44 |
| ACTATGAGTTGACTTAGGGCAACCGATACGACGC | 1.16 |
| TTTAGCAGGCCAGAGGGTCACTCAAGAGGTACGG | 1.55 |
| CGTCCAAGGTCATAGGAGGTAAGTGAAGACAGAT | 4.61 |
| ATCTCTAGGTAAAGTTAAGTGAAAGATCGATAGA | 0.476 |
| CAAACTAGGTCACAGAGGTCAAAGACCGTGCGTA | 7.76 |
| TCTGCTAGGTCAACGATAGTCAGCTAATCTGCTA | 1.24 |
| ACGAGCAGGCCAAGGGTCACTCAAGATTAGTCCG | 2.72 |
| CCTGCTAGGTCATGGGCAGCTAATCTACAGTATG | 1.19 |
| AACTCTAGGTAAGACTCAGTTCAGTGAAGAACGC | 0.138 |
| ATTACAGGGTCACTAGGCCAGAGTAGGTACGAAT | 4.19 |
| AATAAAGGGTCACTAGGCCAGAGTAGGTACGAAT | 4.04 |
| AGAATGAGGTTACCAAAGATCAGGGAAACGCTTG | 1.37 |
| CCTTACGGGTCACTCCAGGTTATAACATCGGAGT | 4.09 |
| CCTACCGGGCCACGAAAGGTCATTGATTCAGTGA | 4.1 |
| GCTGCTAGGTCAGGTTGGTCAGCTTACGGGTACG | 0.539 |
| CCGTCTGGGGCAAAGGTTACCATACTCAGTACGA | 1.55 |
| CAAACTAGGTCACAGAGGTCATAGTCCGTGCGTA | 8.31 |
| GGAACGAGGGCAAGTTGATAGCCGAGTTTGATGG | 1.04 |
| CCTAGTTGGTCAAGGGCACACACGCTATAGGTAC | 0.813 |
